The text below walks through data of PubChem BioAssay (NCATS).

Structures are written as SMILES. Values without a mark were called inactive. Unless noted, calls come from the whole dose curve; as a rule, active = well fitted curve in either direction with a large enough effect (not every such curve was filed as active); inconclusive = small, poorly fitted or top-dose-only effect, or another doubt; inactive = flat fitted curve, though single readings scatter. Records with an inconclusive call do not appear.

For the first assay, the target named is Lysosomal acid glucosylceramidase (Homo sapiens) (UniProt P04062). The assay is described as follows: Glucocerebrosidase-p2 (AID 348; in the data active = potency below about 10 µM; note: potency is the fitted concentration of half-maximal effect). The note with it: purified GBA, blue fluorogenic substrate, 40 min. Put shortly: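 Normal human glucocerebrosidase (0.2 nM) with blue fluorogenic substrate (80 uM final) in citrate/phosphate pH 5.9 with 10mM sodium taurocholate, 0.01% tween-20; 40 min RT, NaOH/glycine stop; fluorescence Ex 365/Em 440; AC50 from a titration from 0.6 nM upwards.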
Sequence of Lysosomal acid glucosylceramidase (Homo sapiens) (P04062 whole entry, looked up): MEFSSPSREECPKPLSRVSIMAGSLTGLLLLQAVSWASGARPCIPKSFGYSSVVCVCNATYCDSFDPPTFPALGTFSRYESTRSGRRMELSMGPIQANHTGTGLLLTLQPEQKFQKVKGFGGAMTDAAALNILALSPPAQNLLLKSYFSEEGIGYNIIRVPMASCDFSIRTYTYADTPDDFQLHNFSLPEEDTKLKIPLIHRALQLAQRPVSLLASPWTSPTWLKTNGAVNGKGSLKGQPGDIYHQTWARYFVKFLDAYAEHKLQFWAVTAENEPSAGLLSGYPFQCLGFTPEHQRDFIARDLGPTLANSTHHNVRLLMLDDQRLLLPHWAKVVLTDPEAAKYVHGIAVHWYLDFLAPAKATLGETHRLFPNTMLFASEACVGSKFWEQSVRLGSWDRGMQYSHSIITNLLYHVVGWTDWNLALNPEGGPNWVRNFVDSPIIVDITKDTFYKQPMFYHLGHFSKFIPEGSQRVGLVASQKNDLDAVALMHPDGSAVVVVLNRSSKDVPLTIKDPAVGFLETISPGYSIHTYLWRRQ
Consider `O=c1cc(CF)[nH]c(=S)[nH]1`, for which the Potency was above 11.4 µM.

For the compound `C[C@@]12CCC(=O)C=C1CC[C@H]1[C@@H]2[C@@H](O)C[C@]2(C)[C@@H]1CC[C@@]2(O)C(=O)CO`, the Potency was above 11.4 µM.

As for `O=C(N/N=C\c1ccc2c(c1)CCC2)c1ccccc1O`, the Potency is above 11.4 µM.

`N[C@@](CCc1ccccc1)(C(=O)O)c1ccccc1`: the Potency was above 11.4 µM.

For `CC1CCC(O)([C@](C)(C(=O)O)c2ccccc2)CC1` (some centres undefined), the Potency was above 11.4 µM.

For the compound `C[C@H]1C[C@H]2[C@H]3CCC4=CC(=O)C=C[C@@]4(C)[C@]3(F)[C@H](O)C[C@]2(C)[C@@]1(O)C(=O)COP(=O)(O)O`, the Potency is above 11.4 µM.

Take `O=C1Nc2ccccc2C1=Nc1ccc(S(=O)(=O)Nc2nccs2)cc1`: the Potency is above 11.4 µM.

For the compound `N[C@@H](Cc1ccccc1)C(=O)O`, the Potency was above 11.4 µM.

As to `C[C@]12CC[C@H]3c4ccc(O)cc4CC[C@@H]3[C@H]1CC[C@@H]2OP(=O)(O)O`, the Potency was above 11.4 µM.

For `O=[N+]([O-])c1ccc(Cl)c(CNc2ncnc3c2ncn3[C@@H]2CCCCO2)c1`, the Potency was above 11.4 µM.

System in the next assay: not listed separately
The assay is described as follows: AP1 Signaling Pathway (AID 357). Note: % is set by controls: 0 for no effect and ±100 for the full control effect. The note with it: ME-180 (cervical carcinoma) AP-1-bla reporter, EGF-induced, beta-lactamase ratio, 5 h; at 7.69 µM (top of the series) unless noted. Put shortly: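 Titration-series screen for positive or negative modulators of EC50 EGF-induced signaling in ME-180 cells carrying an AP-1-driven beta-lactamase reporter. After 5 hours at 37 degrees Celsius, CCF4 460nm/530nm emission ratio gave %Activity; AC50 values derived.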
Turning to `C[C@H](Br)C(=O)c1ccc2cc(Br)c3ccccc3c2c1`, the activity change, negative = inhibition is -18.5%.

For the compound `COc1ccc(C(=O)N2CCC3(CCCN(C(=O)Nc4cccc(F)c4)C3)CC2)cc1`, the activity change, negative = inhibition is -10.3%.

As to `Cc1cc(C)c2c(SCc3ccc(Cl)cc3Cl)nc(N)nc2n1`, the activity change, negative = inhibition is 0.307%.

With `CC(=O)Nc1nc(NC(C)=O)c2[nH]c(CO)nc2n1`, the activity change, negative = inhibition was 9.97%.

For the compound `Clc1ccc(CN2CCCN(Cc3ccc(Cl)cc3)C2c2cc3ccccc3c3ccccc23)cc1`, the activity change, negative = inhibition is 6.24%.

In the case of `COc1cc(-c2[o+]c3cc(O)cc(O)c3cc2O)cc(O)c1O`, the activity change, negative = inhibition is 19.4%.

With `O=C(O)[C@@H](O)[C@@H](O)[C@H](O)[C@H](O)CO`, the activity change, negative = inhibition was -1.8%.

For `Nc1nc2c(ncn2[C@@H]2C=C[C@@H](CO)C2)c(=O)[nH]1`, the activity change, negative = inhibition is 2.92%.

Regarding `Cn1c(=S)c2[nH]c(SCCN3CCCC3)nc2n(C)c1=O`, the activity change, negative = inhibition is -5.98%.

Consider `C/C(CC/C(C)=N/O)=N/O`, for which the activity change, negative = inhibition was 4.13%.

For the compound `Oc1ccc(Cn2c(-c3ccc(O)cc3)nc3ccccc32)cc1`, the activity change, negative = inhibition is 0.507%.

On to `NCCNCC1CCNCC1`, for which the activity change, negative = inhibition is 2.94%.

As for `CO[C@@H]1/C=C\O[C@]2(C)Oc3c(C)c(O)c4c(O)c(cc(O)c4c3C2=O)NC(=O)/C(C)=C\C=C/[C@H](C)[C@@H](O)[C@H](C)[C@H](O)[C@H](C)[C@H](OC(C)=O)[C@@H]1C`, the activity change, negative = inhibition is 1.83%.

In the case of `O=S(=O)(O)c1cc(N=Nc2cccc3ccccc23)c(O)c2ncccc12`, the activity change, negative = inhibition was -3.71%.

Consider `N#[N+]c1ccc(Nc2ccccc2)cc1`, for which the activity change, negative = inhibition was -0.339%.

As to `COC(=O)N1CCC2(CCCN(Cc3cc(C(F)(F)F)cc(C(F)(F)F)c3)C2)CC1`, the activity change, negative = inhibition is 12%.

Regarding `CC(C)(N)CO[C@H]1C[C@H]2CC[C@@]1(C)C2(C)C`, the activity change, negative = inhibition was 4.93%.

In the case of `CC(=O)N[C@@H]1CONC1=O`, the activity change, negative = inhibition is 10.9%.

Consider `CC1=NN(c2ccc(S(=O)(=O)O)cc2)C(=O)/C1=C\c1ccc(Cl)cc1`, for which the activity change, negative = inhibition is 3.84%.

In the case of `O=C1C(=O)c2ccccc2C(O)=C1C(CCc1ccccc1)C1=C(O)c2ccccc2C(=O)C1=O`, the activity change, negative = inhibition is -6.25%.

As for `C[N+](C)(N)Cc1csc(-c2ccc(Cl)cc2)n1`, the activity change, negative = inhibition is 8.47%.

For the compound `CC1=NCC[N@@+]1(CCc1ccccc1)Cc1ccccc1`, the activity change, negative = inhibition is -5.92%.

As for `CN(CC(=O)O)Cc1c(O)c(Cl)cc(Cl)c1Cl`, the activity change, negative = inhibition is -1.4%.

Consider `O=C(O)CS(=O)c1ccc2c3c(cccc13)C(=O)c1ccccc1-2` (centres undefined), for which the activity change, negative = inhibition is -22.7%.

As for `O[C@@H](COc1ccc(Cl)cc1Cl)CN1CCCC1`, the activity change, negative = inhibition was 7.86%.

As for `O=S(=O)(c1ccccc1)N1CCC[C@@]2(CCN(Cc3ccccc3)C2)C1`, the activity change, negative = inhibition is 6.44%.

For the compound `c1ccc([C@H](c2cccc3c2ccc2ccccc23)[C@H](c2ccccc2)c2cccc3c2ccc2ccccc23)cc1`, the activity change, negative = inhibition is 15.9%.

On to `O=C(O)CCc1c2ccc(=O)c(O)c-2oc2c(O)c(O)ccc12`, for which the activity change, negative = inhibition was 3.21%.

Consider `O=C(O)C1(Nc2ccc(Cl)cc2)CCCC1`, for which the activity change, negative = inhibition is -1.27%.

For `O=c1cc(CF)[nH]c(=S)[nH]1`, the activity change, negative = inhibition is 6.77%.

Turning to `C[C@@]12CCC(=O)C=C1CC[C@H]1[C@@H]2[C@@H](O)C[C@]2(C)[C@@H]1CC[C@@]2(O)C(=O)CO`, the activity change, negative = inhibition is -10.2%.

For `O=C(N/N=C\c1ccc2c(c1)CCC2)c1ccccc1O`, the activity change, negative = inhibition was -5.97%.

With `N[C@@](CCc1ccccc1)(C(=O)O)c1ccccc1`, the activity change, negative = inhibition is 4.96%.

With `CC1CCC(O)([C@](C)(C(=O)O)c2ccccc2)CC1` (some centres undefined), the activity change, negative = inhibition was -5.12%.

In the case of `C[C@H]1C[C@H]2[C@H]3CCC4=CC(=O)C=C[C@@]4(C)[C@]3(F)[C@H](O)C[C@]2(C)[C@@]1(O)C(=O)COP(=O)(O)O`, the activity change, negative = inhibition is -4.3%.

In the case of `O=C1Nc2ccccc2C1=Nc1ccc(S(=O)(=O)Nc2nccs2)cc1`, the activity change, negative = inhibition was -7.86%.

In the case of `N[C@@H](Cc1ccccc1)C(=O)O`, the activity change, negative = inhibition was 3.61%.

`C[C@]12CC[C@H]3c4ccc(O)cc4CC[C@@H]3[C@H]1CC[C@@H]2OP(=O)(O)O`: the activity change, negative = inhibition was -3.92%.

Regarding `O=[N+]([O-])c1ccc(Cl)c(CNc2ncnc3c2ncn3[C@@H]2CCCCO2)c1`, the activity change, negative = inhibition was -3.17%.
